# Records with an inconclusive call do not appear. Activity calls are given as the source filed them. How the source made its calls: active means hit-call score of the fitted dose curve at least 0.9, where 1 is the maximum; inconclusive means response in the unintended direction; inactive means score below 0.9.
# Key:
# [1] = ACEA_AR_agonist_AUC_viability: ACEA Biosciences xCELLigence Real-Time Cell Analysis on Androgen Receptor Agonism for Viability (AID 2283775);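 on AC50: viability read 80 hours after compound addition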
# Outline: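 Read-out is area under the impedance curve at 80 h post-dose in 22Rv1 cells, with DMSO as baseline and signal loss taken as reduced viability. Compounds ran in duplicate from 100 uM final.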
# [2] = ACEA_AR_antagonist_AUC_viability: ACEA Biosciences xCELLigence Real-Time Cell Analysis on Androgen Receptor Antagonism for Viability (AID 2283776);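 further: 22Rv1 human prostate cancer cells growing on impedance electrode plates; area under impedance growth curve at 80 h after dosing as viability; hits lower the growth signal relative to DMSO meaning cytotoxicity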
# Outline: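 Real-time electrical impedance tracks 22Rv1 proliferation after continuous compound exposure (top 100 uM final, 1:4 steps, 8 concentrations). The 80 h area-under-curve serves as the cytotoxicity readout relative to DMSO.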
compound,measurement,setting,value
O=C(O)CO,outcome,[1],inactive
same,outcome,[2],inactive
CCCCCCCCCCCCCCCCOS(=O)(=O)O,AC50,[1],38.3 µM (active)
same,AC50,[2],43.8 µM (active)
OCCNCCO,outcome,[1],inactive
same,outcome,[2],inactive
OC[C@H]1O[C@@](CO)(O[C@H]2O[C@H](CO)[C@@H](O)[C@H](O)[C@H]2O)[C@@H](O)[C@@H]1O,outcome,[2],inactive
C=CN1CCCC1=O,outcome,[2],inactive
Nc1ccn([C@@H]2O[C@H](CO)[C@@H](O)[C@@H]2O)c(=O)n1,AC50,[1],1.22 µM (active)
same,AC50,[2],0.88 µM (active)
COCc1nnc(-c2ccc[n+]([O-])c2)n1-c1c(Cl)c(Cl)cc2[nH]c(=O)c(=O)[nH]c12,outcome,[1],inactive
same,outcome,[2],inactive
OCCOCCOCCO,outcome,[2],inactive
CCCC(CCC)C(=O)O,outcome,[1],inactive
same,AC50,[2],50 µM (active)
NNC(=O)c1ccncc1,outcome,[2],inactive
COc1cc2c(c(OC)c1OC)-c1ccc(OC)c(=O)cc1[C@@H](NC(C)=O)CC2,AC50,[1],0.00303 µM (active)
same,AC50,[2],0.00231 µM (active)
OC(Cn1cncn1)(Cn1cncn1)c1ccc(F)cc1F,outcome,[1],inactive
same,outcome,[2],inactive
c1ccc(C(O[C@@H]2CCCN(CCc3ccc4c(c3)OCO4)C2)c2ccccc2)cc1,AC50,[1],41.3 µM (active)
same,AC50,[2],58.3 µM (active)
Cc1ccc(S(=O)(=O)NC(=O)NN2CCCCCC2)cc1,outcome,[2],inactive
O=C(O)c1ccc2c(c1)nc(C(=O)NC1CCN(C3CC3)CC1)n2Cc1cc(-c2ccc(Cl)s2)on1,AC50,[1],18.6 µM (active)
same,AC50,[2],15.8 µM (active)
Cn1cc[nH]c1=S,outcome,[2],inactive
O=S1(=O)CCCO1,outcome,[1],inactive
same,outcome,[2],inactive
c1ccc2cc3ccccc3cc2c1,outcome,[1],inactive
same,outcome,[2],inactive
